MT1-MMP txn act: activates MT1-MMP transcription | HT1080 MT1-MMP promoter luciferase reporter, luminescence, overnight; stronger effect = higher value | activation factor at 10 µM | hit rate 0.16% among 86,000 | AID 750;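 active = activation factor of at least 2 for MT1-MMP transcription at 10 µM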
PostGolgi yeast: growth inhibition of a yeast mutant, post-Golgi transport screen | inhibition, % at 10 µM | post-Golgi transport phenotypic cell assay | hit rate 0.9% among 98,000;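 note: yeast cells grown in 1536-well plates; yeast grown about 18 h at 30C before absorbance read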
PostGolgi ctrl: yeast control strain growth, post-Golgi counter-screen; inhibition, % at 10 µM; hit rate 5% among 98,000; efflux-deficient yeast background strain, growth absorbance A615, 16 h
Measles CPE: protection of cells from measles virus | Measles virus-infected cells, CPE protection, absorbance | protection (pct of control), % at 4 µM | AID 841 | hit rate 1.5% among 140,000; in the data active = protection mostly above about 24%, no sharp cut-off; inactive = mostly below about 26%
Large screens that a line does not name were inactive. Hits are enriched below; roughly 5.3% of the tested compounds scored in any of these assays. Cut-off read from the data, not from the text of the source, unless noted: active = inhibition above about 30%; inactive = the rest.

Cc1ccc2nc(-c3ccc(Br)o3)oc(=O)c2c1	PostGolgi yeast 36
CC1CCN(C(=O)CSc2nnc(-c3cc4ccccc4cc3O)n2Cc2ccco2)CC1	PostGolgi ctrl 39
Nc1ncnc2c1C1(CCCCC1)Cc1ccccc1-2	none (no result: MT1-MMP txn act, PostGolgi yeast, PostGolgi ctrl)
CN1/C(=C\C(=O)c2cccnc2)C(C)(C)c2ccccc21	none (no result: MT1-MMP txn act, PostGolgi yeast, PostGolgi ctrl)
CC1CN(S(=O)(=O)c2ccc(NC(=O)CCN3C(=O)c4ccccc4C3=O)cc2)CC(C)O1 (configuration not stated)	none
Cc1nn(-c2ccccc2)c(N)c1Sc1cccc([N+](=O)[O-])c1	none (no result: MT1-MMP txn act, PostGolgi yeast, PostGolgi ctrl)
COc1ccc(/C(N)=N/O)cc1O	none (no result: MT1-MMP txn act, PostGolgi yeast, PostGolgi ctrl)
O=C(Cc1ccc(Cl)cc1)Nc1ccc(N2CCN(C(=O)c3ccco3)CC2)c(Cl)c1	PostGolgi ctrl 60
CCCOC(=O)NC(CC)COC(=O)Nc1cc(C)ccc1C (configuration not stated)	PostGolgi ctrl 33
CCCCN1C(=O)C(NC(=O)C2CC2)(C(F)(F)F)C2=C1CC(C)(C)CC2=O (configuration not stated)	none (no result: MT1-MMP txn act)
CC[C@@H]1C=C(C)C[C@H](C)C[C@H](OC)[C@H]2O[C@@](O)(C(=O)C(=O)N3CCCC[C@H]3C(=O)O[C@H](/C(C)=C/[C@@H]3CC[C@@H](O)[C@H](OC)C3)[C@H](C)[C@@H](O)CC1=O)[C@H](C)C[C@@H]2OC	none (no result: MT1-MMP txn act, PostGolgi yeast, PostGolgi ctrl)
O=C(CN1C(=O)c2ccccc2C1=O)Nc1cccc(S(=O)(=O)Nc2ccccc2Cl)c1	none (no result: MT1-MMP txn act, PostGolgi yeast, PostGolgi ctrl)
O=C(N/N=C/c1ccc(-c2cccc(C(F)(F)F)c2)o1)c1cccc(F)c1	PostGolgi yeast 36, PostGolgi ctrl 37 (no result: MT1-MMP txn act)
CN(C1=C(N2CCCCC2)C(=O)c2ccccc2C1=O)c1ccccc1	PostGolgi ctrl 33
COc1ccccc1-c1c(C)nn2c(N3CCC(C(N)=O)CC3)cc(C)nc12	none (no result: MT1-MMP txn act)
Cc1c(-c2nc(N)nc(Nc3ccccc3F)n2)oc2ccccc12	PostGolgi ctrl 35
COc1cccc(Nc2nc(N)nc(-c3oc4ccccc4c3C)n2)c1	PostGolgi ctrl 77
CC1CCN(C(=O)CSc2nnc(CNc3ccc(F)cc3)n2Cc2ccco2)CC1	none (no result: MT1-MMP txn act)
O=c1c2c(-c3cccs3)csc2ncn1-c1ccc(Br)cc1	PostGolgi ctrl 38
COc1ccc(C(=O)/C=C/c2ccc(N3CCCCC3)c([N+](=O)[O-])c2)cc1	none (no result: MT1-MMP txn act, PostGolgi yeast, PostGolgi ctrl)
O=C(CSc1nnc(-c2c[nH]c3ccccc23)o1)N(Cc1ccccc1)c1ccc(F)cc1	PostGolgi ctrl 53
CCCC1CCc2c(c3ccccc3[nH]c2=O)O1 (configuration not stated)	none (no result: MT1-MMP txn act)
O=c1cc(-c2ccccc2)c2ccccc2[nH]1	Measles CPE 76
Cc1ccc2c(CC(=O)NC3=NCCS3)coc2c1	PostGolgi ctrl 33
Cc1ccccc1NC(=S)NC1CCN(Cc2ccccc2)CC1	none (no result: MT1-MMP txn act, PostGolgi yeast, PostGolgi ctrl)
Cc1nc(SCC(=O)NCCc2ccc(Cl)cc2)nc(C)c1C	none
CCN(CC(=O)Nc1c(C(=O)OC)[nH]c2ccc(Cl)cc12)c1ccc2c(c1)OCO2	PostGolgi ctrl 57
CN1CCN(CCCNC(=O)Nc2cccc3ccccc23)CC1	Measles CPE 44
CN(C)c1ccc(NS(=O)(=O)c2cc(Cl)ccc2Cl)cc1	none (no result: MT1-MMP txn act, PostGolgi yeast, PostGolgi ctrl)
COc1ccc(-c2nc(C#N)c(N3CCCCCC3)o2)cc1OC	PostGolgi ctrl 34
Cc1cc(N2CCN(C(c3ccccc3)c3ccc(Cl)cc3)CC2)n2ncnc2n1 (configuration not stated)	none (no result: PostGolgi yeast, PostGolgi ctrl)
CCOC(=O)c1nnc(-c2ccc(C)cc2)nc1Oc1ccccc1Cl	PostGolgi ctrl 47 (no result: MT1-MMP txn act)
Cc1cc(NC(=O)CSC2=NCCS2)no1	PostGolgi ctrl 30
COc1ccc(C(=O)CSc2nnc(-c3cc4ccccc4cc3O)n2Cc2ccco2)cc1	PostGolgi ctrl 56
Cc1ccc(C2C(C=Nc3c(C)n(C)n(-c4ccccc4)c3=O)=C(c3ccccc3)Oc3ccccc32)cc1 (configuration not stated)	none (no result: MT1-MMP txn act)
COC(=O)[C@@]1(Cc2ccc(F)cc2)[C@H]2c3cc(C(=O)N(C)C)n(CC4CC4)c3C[C@H]2CN1C(=O)c1ccccc1	none (no result: PostGolgi yeast, PostGolgi ctrl, Measles CPE)
CCOC(=O)c1sc(NC(=O)CSc2nc3ccccc3s2)c(C(=O)OCC)c1C	Measles CPE 40 (no result: MT1-MMP txn act, PostGolgi yeast, PostGolgi ctrl)
CCOc1cc(/C=N/NC(=O)C(=O)NCCCOC(C)C)cc(Br)c1O	none (no result: MT1-MMP txn act, PostGolgi yeast, PostGolgi ctrl)
COCCNC(=O)C(c1ccccc1C)N(C(=O)Cn1nnc2ccccc21)c1cccnc1 (configuration not stated)	none (no result: PostGolgi yeast, PostGolgi ctrl)
COc1ccc(NC(=O)c2ccc(Cl)c(S(=O)(=O)N3CCc4ccccc4C3)c2)cn1	PostGolgi ctrl 45
C(=C\c1ccccc1)/CSc1nnc(-c2ccccn2)n1Cc1ccco1	PostGolgi ctrl 45
Cc1ccc(C(=O)/C=C\Nc2ccc(C)c(C)c2)cc1	none (no result: MT1-MMP txn act, PostGolgi yeast, PostGolgi ctrl)
O=C(NCC1CCCO1)C(c1cccs1)N(C(=O)c1ccc(-c2ccccc2)[nH]1)C1CCCC1 (configuration not stated)	Measles CPE 51 (no result: MT1-MMP txn act, PostGolgi yeast, PostGolgi ctrl)
Oc1c(-c2cc(-c3ccco3)[nH]n2)ccc2ccccc12	none
CC(C)CCNC(=O)CCSCCC(=O)NCCC(C)C	none (no result: MT1-MMP txn act, PostGolgi yeast, PostGolgi ctrl)
C/C(CC(=O)Nc1cc(C)cc(C)c1)=N\NC(=O)c1ccccn1	Measles CPE 69 (no result: MT1-MMP txn act, PostGolgi yeast, PostGolgi ctrl)
Cc1cc[n+](-c2nc([O-])sc2/C=N/Nc2ccc([N+](=O)[O-])cc2)cc1	Measles CPE 49
CCN(CC)c1nc(SCC(=O)O)nc(N(CC)CC)n1	PostGolgi ctrl 40
Nc1cccc(-c2nc3ccccc3s2)c1	PostGolgi ctrl 31
CC1(C)CC1C(=O)Nc1ccc([N+](=O)[O-])cc1Br (configuration not stated)	none (no result: MT1-MMP txn act, PostGolgi yeast, PostGolgi ctrl)
O=C(NNC(=O)c1cccs1)c1ccc(S(=O)(=O)N2CCCCC2)cc1	Measles CPE 26 (no result: MT1-MMP txn act, PostGolgi yeast, PostGolgi ctrl)
NC(=O)c1sc2nc3c(c(-c4ccc(Cl)cc4)c2c1N)CCCC3	PostGolgi ctrl 35
Cn1nc(C(F)(F)F)c2cc(NC(=O)OCc3ccc(F)cc3)sc21	none
Cc1cc2occ(CC(=O)NC3=NCCS3)c2cc1C(C)C	none
Cc1cccc(-c2nc(C#N)c(NC3CCCCC3)o2)c1	Measles CPE 43
CCOC(=O)C1CCCN(CC(=O)Nc2c(C(=O)OC)[nH]c3ccc(Cl)cc23)C1 (configuration not stated)	PostGolgi ctrl 39
COc1cc(SC)ccc1C(=O)Nc1ccon1	PostGolgi ctrl 31
CN(C)c1ccc(-c2nnn(Cc3ccccc3Br)n2)cc1	PostGolgi ctrl 31
O=c1c2ccccc2c(/C=N/c2ncn[nH]2)c(O)n1Cc1ccccc1	PostGolgi ctrl 30
O=C(NCc1cccnc1)c1ccccn1	none
COC(=O)c1ccc(Oc2nc(Nc3ccc(C)c(C)c3)nc(N(C)C)n2)cc1	none
CNS(=O)(=O)c1cccc(C(=O)OCC(=O)c2cc(C)n(-c3ccc4c(c3)OCO4)c2C)c1	none

Screens as filed in PubChem.
